The values below come from PubChem BioAssay (NCI).

The panel holds about 83,000 compounds, 20% with a hit somewhere; the sample as a whole holds those more often.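 Cell lines were cultured in 96-well plates, exposed to a single compound concentration, and assessed for percent growth 48 hours later.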 Values without a mark were called inactive. The source made the active and inactive calls. The calls were made as follows: active = growth percent below 10; inactive = the rest.

Common to all, as to test: NCI-60 one-dose screen, 48 h (100 = growth as untreated, 0 = no growth, -100 = all killed)
One assay deals with SN12C renal. The conditions noted are these: 10 µM.
The subject of another assay is TK-10 renal. Particulars: 10 µM unless noted.
A further assay has as its system ACHN renal. Particulars: 10 µM.
The next assay concerns CAKI-1 renal. The conditions noted are these: 10 µM.
In another assay the test system is MOLT-4 leukemia. Particulars: 10 µM.
A further assay has as its system RPMI-8226 leukemia. Particulars: 10 µM.
A further assay deals with OVCAR-8 ovarian. Particulars: 10 µM.
For the next assay, the system named is OVCAR-5 ovarian. Particulars: 10 µM.
Another assay relates to OVCAR-4 ovarian. The conditions noted are these: 10 µM.
Another assay deals with SK-OV-3 ovarian. Particulars: 10 µM.
A further assay concerns IGROV1 ovarian. The conditions noted are these: 10 µM.
For the next assay, the system named is OVCAR-3 ovarian. The conditions noted are these: 10 µM.
The next assay concerns HS 578T breast. The conditions noted are these: 10 µM.
For another assay, the system named is NCI/ADR-RES ovarian. The conditions noted are these: 10 µM.
For the next assay, the system named is EKVX NSCLC. The conditions noted are these: 10 µM.
In the next assay the test system is A498 renal. The conditions noted are these: 10 µM.
Another assay relates to CCRF-CEM leukemia. The conditions noted are these: 10 µM.
The subject of the next assay is UO-31 renal. Particulars: 10 µM.
Another assay deals with SR leukemia. The conditions noted are these: 10 µM.

Regarding `O=C1OC(c2ccc(F)cc2)CC1CN1CCOCC1` (stereo unspecified), the growth in the assay with SN12C renal is 102%; in the assay with TK-10 renal, 83.2%; in the assay on ACHN renal it was 105%; in the assay on CAKI-1 renal it was 85.8%; with MOLT-4 leukemia, 102%; in the assay on RPMI-8226 leukemia, 75.6%. Further, the growth in the assay on OVCAR-8 ovarian is 99.5%; with OVCAR-5 ovarian, 112%; in the assay on OVCAR-4 ovarian, 101%; in the assay on SK-OV-3 ovarian, 107%; in the assay on IGROV1 ovarian, 104%; with OVCAR-3 ovarian, 101%. Further, the growth was 113% in the assay with HS 578T breast and 101% in the assay with NCI/ADR-RES ovarian.
Regarding `CCc1nn(Cc2ccccc2)c2nc(C)c(CCc3ccccc3)c(Cl)c12`, the growth was 84.3% in the assay with EKVX NSCLC; 86.1% in the assay on SN12C renal; 91.5% in the assay with TK-10 renal; 98.4% with ACHN renal; 99.1% with A498 renal; 80.1% with CCRF-CEM leukemia. Moreover, the growth was 96% with MOLT-4 leukemia; 72% in the assay on RPMI-8226 leukemia; 95.1% with OVCAR-5 ovarian; 86.2% in the assay on OVCAR-4 ovarian; 97.1% in the assay on SK-OV-3 ovarian; 109% with OVCAR-3 ovarian. Also, the figures for the growth with HS 578T breast and in the assay on NCI/ADR-RES ovarian were 92.2% and 92%, respectively.
On to `O=C(NCCNC(=O)c1ccc(Cl)cc1Cl)c1ccc(Cl)cc1Cl`, for which the growth in the assay with SN12C renal is 87.1%; in the assay with UO-31 renal it was 90.9%; with TK-10 renal it was 120%; in the assay with ACHN renal, 110%; with CAKI-1 renal, 84.4%; with A498 renal, 104%. In addition, the growth in the assay with MOLT-4 leukemia was 96.6%; with RPMI-8226 leukemia, 97.8%; in the assay on OVCAR-8 ovarian, 94.7%; with OVCAR-5 ovarian, 119%; in the assay with OVCAR-4 ovarian it was 104%; in the assay with SK-OV-3 ovarian, 98.7%. The growth with IGROV1 ovarian was 100%; in the assay with OVCAR-3 ovarian it was 111%; in the assay on HS 578T breast it was 107%; in the assay on NCI/ADR-RES ovarian, 97.6%.
For the molecule `c1ccc(CN2COc3c(ccc4c3OCN(Cc3ccccc3)C4)C2)cc1`, the growth was 11.1% in the assay on SN12C renal; -17.5% (active) in the assay with UO-31 renal; 30.5% with TK-10 renal; 12.3% with ACHN renal; 7.65% (active) in the assay with CAKI-1 renal; 51.6% in the assay on A498 renal. Further, the growth in the assay on CCRF-CEM leukemia was 5.13% (active); in the assay with MOLT-4 leukemia it was 0.409% (active); in the assay with SR leukemia, 5.08% (active); in the assay with RPMI-8226 leukemia it was 21.9%; in the assay with OVCAR-8 ovarian, 23%; with OVCAR-5 ovarian, 41.8%. The growth was 10.1% with SK-OV-3 ovarian; 32.1% in the assay on IGROV1 ovarian; 24.6% with OVCAR-3 ovarian; 53.6% in the assay on HS 578T breast; 16.6% with NCI/ADR-RES ovarian.
